# Measurements taken from PubChem BioAssay (NCI).
# About 83,000 compounds went through this panel and 20% of them were active in at least one assay; those are over-represented in the sample as a whole.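 Each cell line was grown in a 96-well plate and treated with one concentration of compound for 48 hours. Values below 10 were considered active.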 Values without a mark were called inactive. The source made the active and inactive calls.
# Columns and labels:
# Assay in all cases: NCI-60 one-dose screen, 48 h (100 = growth as untreated, 0 = no growth, -100 = all killed)
# Conditions in all cases: 10 µM unless noted
# [1] = tested on: NCI-H23 lung
# [2] = tested on: NCI-H226 lung
# [3] = tested on: NCI-H322M lung
# [4] = tested on: HOP-62 NSCLC
# [5] = tested on: NCI-H460 lung
# [6] = tested on: NCI-H522 lung
# [7] = tested on: A549/ATCC NSCLC
# [8] = tested on: 786-0 renal
# [9] = tested on: COLO 205 colon
# [10] = tested on: DU-145 prostate
# [11] = tested on: K-562 leukemia
# [12] = tested on: MALME-3M melanoma
# [13] = tested on: MDA-MB-231 breast
# [14] = tested on: SF-268 CNS
# [15] = tested on: SF-295 CNS
# [16] = tested on: SF-539 CNS
# [17] = tested on: UACC-257 melanoma
# [18] = tested on: RXF 393 renal
# [19] = tested on: M14 melanoma
SMILES,growth [1],growth [2],growth [3],growth [4],growth [5],growth [6],growth [7],growth [8],growth [9],growth [10],growth [11],growth [12],growth [13],growth [14],growth [15],growth [16],growth [17],growth [18],growth [19]
c1ccc(C(c2nc3ncncc3[nH]2)N2CSc3nc4ncncc4n3C2)cc1 (configuration not stated),55%,56.2%,64.3%,26.3%,83.6%,39.8%,92.2%,33.9%,61.8%,34.1%,24.8%,58.5%,49.7%,66.8%,39.6%,49.5%,76%,,
CC(C)(C)n1nnnc1C(Nc1cccc2c1OCO2)c1cc2cccc3ccc4cccc1c4c32 (configuration not stated),87.4%,82.2%,96%,98.8%,88.8%,78.8%,81.3%,93.2%,103%,97.5%,75%,93.2%,80.5%,78.7%,81.9%,93%,100%,40.6%,97.8%
CCN(CC)CCn1c2ccc(O)cc2c2sc3cc(OC)ccc3c(=O)c21,28.5%,72.6%,26.2%,26.2%,1.49% (active),30.1%,13.2%,33.3%,17.9%,17.2%,-34.8% (active),28.2%,31.6%,48.1%,13.9%,-74.4% (active),80%,35%,0.234% (active)
O=C(Nc1cccc(Cl)c1)Nc1nc2ccc([N+](=O)[O-])cc2o1,12.6%,29%,17.4%,22.2%,7.51% (active),-0.721% (active),17.2%,28%,-5.17% (active),26.8%,12.3%,-4.16% (active),25.8%,7.72% (active),24.5%,11.4%,1.92% (active),-3.23% (active),18.2%
C=C(C=O)[C@@H]1CC[C@]2(COC(C)=O)CC[C@]3(C)C(CC[C@@H]4[C@@]5(C)CC[C@H](OC(C)=O)C(C)(C)[C@@H]5CC[C@]43C)[C@@H]12 (some centres not stated),-22.4% (active),-55.5% (active),40.5%,80.6%,-23.2% (active),-35.5% (active),36.5%,2.99% (active),-8.44% (active),-53% (active),2.89% (active),-64.7% (active),-32.2% (active),6.02% (active),0.392% (active),-50.2% (active),-17.2% (active),,
ClC(Cl)c1nc(-c2ccco2)n2nc(-c3ccccc3)cc2n1,49.8%,97.5%,-19.4% (active),-1.03% (active),-22.1% (active),91.3%,-2.21% (active),69.3%,-17% (active),-24.8% (active),50.6%,107%,-11.1% (active),24.3%,-15.4% (active),-7.97% (active),54%,,
CCO/C=N/C1=C(C#N)C(c2ccc(OC)cc2)c2sc3c(C)cccc3c2O1 (configuration not stated),25.4%,57%,45.7%,40.8%,9.13% (active),-3.87% (active),27.3%,40.8%,16.1%,22%,12.6%,60.6%,27.5%,54.1%,1.06% (active),-11.6% (active),88.7%,-23.9% (active),5.22% (active)
NC(N)=Nc1ccc(Nc2cccc(Nc3ccc(Cl)c(C(F)(F)F)c3)c2)cn1,41.7%,24.4%,-6.68% (active),19.5%,-23.9% (active),8.21% (active),57%,72.6%,-25.1% (active),66.1%,-2.73% (active),,31%,33.1%,11.6%,80.7%,42.9%,77.6%,47.3%
CCO/C=N/C1=C(C#N)C(c2ccc(Cl)cc2)c2sc3c(C)cccc3c2O1 (configuration not stated),25.2%,51.1%,43.6%,41.4%,4.89% (active),8.93% (active),26.9%,29.1%,4.67% (active),19.2%,7.31% (active),,24.4%,51.1%,-19.3% (active),-11.5% (active),76.2%,-27.6% (active),1.8% (active)
CCO/C=N/C1=C(C#N)C(c2ccc(OC)cc2)c2sc3c(CC)cccc3c2O1 (configuration not stated),32.2%,61.8%,42.2%,54.8%,9.18% (active),18.6%,47.1%,48.7%,34.4%,17.6%,14.5%,,31.7%,61.5%,3.52% (active),4.01% (active),73.8%,-21% (active),16.1%
CCOC(=O)c1c(Nc2ccccc2)nn2c(-c3ccccc3)ccnc12,86.2%,85.3%,94.2%,101%,97.9%,87.9%,92.4%,86.6%,99.5%,97.5%,63.8%,105%,82.4%,113%,92.9%,92.5%,112%,,110%
NC(N)=Nc1ccc(Oc2cccc(Nc3ccc(Br)c(C(F)(F)F)c3)c2)cn1,-61% (active),-78.1% (active),-43.6% (active),-46.1% (active),-76.9% (active),-64.8% (active),-23.9% (active),-67.8% (active),-73.2% (active),-94.5% (active),-30.3% (active),,-57.6% (active),7.02% (active),-86.8% (active),-50.3% (active),-28.5% (active),-10.5% (active),-62.1% (active)
C#CCn1cccc1CNc1ccc(OC)cc1,-88.9% (active),-50.1% (active),47%,-45.3% (active),-50.5% (active),-57.7% (active),-47.6% (active),-69.6% (active),-60.7% (active),-96.6% (active),-46.9% (active),,-53.9% (active),-56% (active),-92% (active),-94.4% (active),23.6%,-32.3% (active),7.08% (active)
NC(N)=Nc1ccc(Nc2cccc(Oc3ccc(Cl)c(C(F)(F)F)c3)c2)cn1,32%,36.5%,52.9%,17.4%,-71.3% (active),18%,19.9%,54.3%,-48.7% (active),38.3%,-48.8% (active),,47.5%,53.6%,23.8%,78.5%,31.9%,56.6%,41.2%
NC(N)=Nc1ccc(Oc2cccc(Nc3cccc(C(F)(F)F)c3)c2)cn1,-2.6% (active),20.1%,14.7%,3.3% (active),-76.8% (active),-34.6% (active),35.8%,33.7%,-47.3% (active),-10.7% (active),-47.3% (active),,12%,49.3%,-86.1% (active),70.8%,25.8%,2.79% (active),5.01% (active)
CCO/C=N/C1=C(C#N)C(c2ccc(Cl)cc2)c2sc3c(CC)cccc3c2O1 (configuration not stated),22%,54.7%,43.3%,45.1%,9.19% (active),7.65% (active),30%,41.9%,14%,13.6%,11.4%,,37.2%,58.3%,-12.1% (active),-3.86% (active),70.3%,-27.7% (active),8.6% (active)
COc1ccc(C2CC(c3ccc(Nc4nc(NCCO)nc(N5CCOCC5)n4)cc3)=Nc3c(N)nc(N)nc3N2)cc1 (configuration not stated),99.1%,94.8%,95%,108%,110%,95.6%,104%,97.3%,109%,103%,99.1%,,90.6%,90.2%,106%,92.2%,109%,114%,107%
